Measured potencies and affinities stand elsewhere. Active and inactive are the calls of the source.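 Rule for the calls: active = every repeat run showing a signal drop whose fitted half-maximal concentration is at most twice the top tested concentration; inconclusive = repeat runs disagree, or flat partial drop, or poor fit; inactive = the rest.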
Test: general mammalian cell viability loss – activator set, cherry-pick, cytotoxicity control for miR-122 modulator project, dose response (AID 720690)
Conditions: HEK293T viability, CellTiter-Glo luminescence, 48 h; series mostly up to 26 µM

SMILES | outcome
CCCNC(=O)N1[C@H](CNC(C)=O)[C@H](c2ccc(C3=CCCC3)cc2)[C@@H]1CO | inactive
Cc1noc(C)c1NC(=O)N(C)C[C@@H]1Oc2cc(C#CCC3CCCC3)ccc2S(=O)(=O)N([C@@H](C)CO)C[C@@H]1C | inactive
CO[C@@H]1CN(C)C(=O)c2ccc(NS(C)(=O)=O)cc2OC[C@H](C)N(C(=O)CN(C)C)C[C@@H]1C | inactive
COCC(=O)Nc1ccc2c(c1)C(=O)N(C)[C@@H]1CC[C@@H](CC(=O)NCc3ccc(OC)cc3)O[C@H]1CO2 | inactive
CO[C@H]1CN(C)C(=O)c2cc(NC(=O)C3CC3)ccc2OC[C@H](C)N(CCc2ccccc2)C[C@H]1C | inactive
CN1C(=O)c2cc(NC(=O)c3cccs3)ccc2OC[C@@H]2O[C@H](CC(=O)NCCN3CCCCC3)CC[C@H]21 | inactive
CN1[C@@H](CO)[C@@H]2c3ccccc3N(C(=O)Nc3cc(F)ccc3F)C[C@@H]21 | inactive
COCC(=O)N1[C@@H](CO)[C@@H]2c3ccccc3N(C(=O)C3CC3)C[C@@H]21 | inactive
CCCN(C[C@@H]1N[C@@H](CO)[C@H]1c1ccc(-c2cccnc2)cc1)C(C)=O | inactive
CC#CCCCC(=O)Nc1ccccc1C(=O)O | inactive
C[C@@H]1CN([C@@H](C)CO)C(=O)Cc2cc(NC(=O)Nc3ccc(C(F)(F)F)cc3)ccc2O[C@H]1CN(C)CC1CCCCC1 | inactive
CCNC(=O)C[C@H]1CC[C@@H]2[C@H](COc3ccc(NC(=O)Nc4cccc(OC)c4)cc3C(=O)N2C)O1 | inactive
C/C(=N\Nc1cc(N2CCCCC2)nc(C)n1)c1ccc(Br)cc1 | inactive
O=C(NC[C@H]1[C@@H](c2ccccc2)[C@@H](CO)N1CC1CCCC1)c1ccncc1 | inactive
CCCC(=O)Nc1ccc2c(c1)C(=O)N(C)[C@H]1CC[C@@H](CC(=O)NCCN3CCCCC3)O[C@H]1CO2 | inactive
c1ccc(CCCNCCCn2cnc3c(OCc4ccccc4)ncnc32)cc1 | inactive
CCCC#Cc1ccc2c(c1)O[C@H](CN(C)C(=O)c1ccncc1)[C@H](C)CN([C@@H](C)CO)S2(=O)=O | inactive
O=C(NCC(c1cccnc1)N1CCOCC1)NC1CCCCC1 (centres undefined) | inactive
COc1cccc(-c2nn(-c3ccccc3)cc2CO)c1 | inactive
N#Cc1c(N)nc2c(c1-c1cccs1)CCCC2 | inactive

SMILES | outcome
C[C@@H]1CCCCO[C@H](CN(C)CC2CCCCC2)[C@H](C)CN([C@H](C)CO)C(=O)c2cc(NC(=O)Nc3ccc4c(c3)OCO4)ccc2O1 | inactive
CN1C(=O)c2cc(NC(=O)c3cccc(F)c3)ccc2OC[C@@H]2O[C@H](CC(=O)O)CC[C@H]21 | inactive
CN1C(=O)c2cc(NC(=O)Nc3ccc(Cl)cc3)ccc2OC[C@H]2O[C@H](CC(=O)NCCN3CCCCC3)CC[C@H]21 | inactive
CN(Cc1ccccc1)C(=O)COC(=O)c1ccccc1Nc1ccccc1 | inactive
COCCN(C[C@@H]1[C@@H](c2ccccc2)[C@H](CO)N1C(=O)C1CCC1)C(C)=O | inactive
O=C(Nc1ccccc1F)N1[C@H](CO)[C@@H]2c3ccccc3NC[C@@H]21 | inactive
C/C=C/c1ccc([C@H]2[C@H](CO)N[C@H]2CN(CC(C)C)C(=O)c2ccccn2)cc1 | inactive
O=C(NC[C@@H]1[C@@H](c2ccccc2)[C@H](CO)N1C(=O)C1CCC1)NC1CCCC1 | inactive
CC(C)N(C[C@H]1[C@H](c2ccccc2)[C@@H](CO)N1S(C)(=O)=O)C(=O)CN(C)C | inactive
CC(=O)Nc1ccc2c(c1)C(=O)N(C)[C@@H]1CC[C@H](CC(=O)NCCCN3CCOCC3)O[C@@H]1CO2 | inactive
O=C(NCCCN1CCCC1)c1ccc(CSCc2cccc(Cl)c2)o1 | inactive
COc1cccc(C(=O)Nc2ccc3c(c2)C(=O)N(C)[C@H]2CC[C@H](CC(=O)NCc4ccc(F)cc4)O[C@@H]2CO3)c1 | inactive
CN(C)c1ncnc2c1ncn2C1OC(CO)C(O)C1O (centres undefined) | inactive
COC(=O)C[C@@H]1CC[C@@H]2[C@@H](COc3ccc(NS(=O)(=O)c4ccccc4F)cc3C(=O)N2C)O1 | inactive
CO[C@@H]1CN(C)C(=O)c2ccc(NC(=O)Nc3ccc(C(F)(F)F)cc3)cc2OC[C@H](C)NC[C@H]1C | inactive
O=C(C1CCCC1)N1C[C@H]2[C@@H](c3ccccc31)[C@H](CO)N2C(=O)Nc1cccc(F)c1 | inactive
CN1C(=O)c2cc(NC(=O)c3cccc(F)c3)ccc2OC[C@@H]2O[C@@H](CC(=O)Nc3ccccc3)CC[C@@H]21 | inactive
C[C@@H]1CN([C@@H](C)CO)C(=O)c2cccc(NS(C)(=O)=O)c2O[C@H]1CN(C)S(=O)(=O)c1ccc(Cl)cc1 | inactive
CC(C)NC(=O)N1[C@H](CO)[C@@H](c2ccccc2)[C@@H]1CN(C)C(=O)c1cccnc1 | inactive
